Screens: PubChem BioAssay, National Center for Advancing Translational Sciences (NCATS)
A selection: hits, their analogues and other compounds. The true share with any hit is near 9.4%.
Pf growth 96h – Primary qHTS for delayed death inhibitors of the malarial parasite plastid, 96 hour incubation; 320,000 tested, 6.9% active; AID 504834, 2011; P. falciparum luciferase reporter growth, 96 h; Potency, µM (titrated, usually from 28.7 µM), usual class: inhibitors
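Luminescence readout: decreased luciferase signal marks inhibited growth of reporter-expressing P. falciparum in infected red cells (2% hematocrit, 0.05% parasitemia final), exposed to compound two generations (96 h, 37 C, 5% CO2).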
SARS PLpro yeast – qHTS of Yeast-based Assay for SARS-CoV PLP; S. cerevisiae expressing SARS-CoV PLpro, growth rescue; Potency, µM (highest dose often 32.9 µM), actives largely listed as activators; 330,000 tested, 0.19% active; AID 485353, 2010; calls by dose curve; note: nearly all actives have a fitted effect of over 55% in size
Pf growth 48h – Primary qHTS for delayed death inhibitors of the malarial parasite plastid, 48 hour incubation; P. falciparum luciferase growth in erythrocytes, 48 h; Potency, µM (titrated, usually from 28.7 µM), most hits filed as inhibitors; 310,000 tested, 5.9% active; AID 504832, 2011
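Luciferase-expressing P. falciparum in infected erythrocytes (2% hematocrit, 0.1% parasitemia final) in RPMI 1640/0.5% Albumax were exposed to compound for 48 hours at 37 C, 5% CO2; growth read as luminescence.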
AMA1-RON2 inh – qHTS for Inhibitors of AMA1-RON; Towards Development of Antimalarial Drug Lead: Primary Screen. Plasmodium falciparum AMA1 (3D7) - RON2 peptide interaction. AlphaScreen AMA1-biotinylated RON2 peptide binding. Potency, µM (highest dose often 58.2 µM), hits mostly inhibitors. 360,000 tested, 0.2% active. AID 720542, 2013; note: nearly all actives have a fitted effect of over 45% in size
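AMA1 (3D7) with his tag at 25 nM final met compounds first, then biotinylated RON2 peptide at 25 nM; detection used donor plus acceptor beads, 10 µg/mL apiece, read by AlphaScreen after 30 min at room temperature.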
Numbers stand for hits; - = inactive; ? = inconclusive; . = not tested or not shown; [ ] = another dose, or the depositor's remark. Unless noted, calls come from the whole dose curve; as a rule, active = well fitted curve in the direction sought with a large enough effect; inconclusive = small, poorly fitted or top-dose-only effect, or another doubt; inactive = no such curve, though single readings can be large; an effect the other way counts as inactive or inconclusive.

SMILES	Pf growth 96h	SARS PLpro yeast	Pf growth 48h	AMA1-RON2 inh
Cc1ccc(C(=O)OCC(=O)NC(=O)c2ccc(C(C)(C)C)cc2)c(O)c1	-	-	-	-
N#Cc1sc2nc(N3CCCCC3)c3c(c2c1N)CCCC3	?	-	5.2µM	-
Cc1ccccc1-n1c(SCC(=O)c2c(N)n(C3CC3)c(=O)[nH]c2=O)nnc1N1CCOCC1	13µM	-	?	-
CCOc1ccc(OCC(=O)OCC(=O)Nc2ccc3[nH]c(=O)[nH]c3c2)cc1	-	-	-	-
CC(C)(C)OC(=O)NCCCC[C@H](NC(=O)c1nc[nH]c1C(=O)NCc1ccc(CNC(=O)OC(C)(C)C)cc1)C(=O)OC(C)(C)C	12µM	-	?	-
CC(Sc1nc2cc(Cl)ccc2s1)C(=O)Nc1cccc(S(=O)(=O)N2CCOCC2)c1 (stereo not drawn)	13.1µM	-	-	-
COc1ccccc1N1CCN(CC(=O)c2ccc3ccn(C(C)=O)c3c2)CC1	-	-	.	-
CC(C)(COP(=O)(O)OP(=O)(O)OC[C@H]1O[C@@H](n2cnc3c(N)ncnc32)[C@H](O)[C@@H]1OP(=O)(O)O)C(O)C(=O)NCCC(=O)NCCS (stereo partly drawn)	-	.	-	.
Cc1ccc(NC(=O)c2ccccc2SCC(=O)N2CCCC2)cc1S(=O)(=O)N(C)C	6.6µM	-	?	-
CN(c1ccccc1)c1ncccn1	.	.	.	-
COc1ccccc1C1CC(=O)Oc2cc(O)ccc21 (stereo not drawn)	.	-	.	-
O=C(O)COc1ccccc1/C=N/NC(=O)CSc1nc2ccccc2c(=O)n1-c1ccc(Cl)cc1	-	-	-	-
COc1ccc(S(=O)(=O)N(Cc2ccccc2)Cc2nc(-c3ccccc3)no2)cc1	.	-	13.1µM	-
COc1cccc(CNC(=O)CCC2CCCN(C(=O)c3cccc4c(C)c(C)[nH]c34)C2)c1 (stereo not drawn)	-[1.15 µM]	-	12µM	-
Cc1ccc(-n2nc(C(=O)O)cc2-c2ccccc2)cc1	.	-	-	-
CCOc1ccc(C(=O)OCC(=O)N2CCOCC2)cc1OCC	-	-	-	-
CCN(C(=O)CN1C(=O)NC(c2ccccc2)(c2ccc(C)c(C)c2)C1=O)C1CCS(=O)(=O)C1 (stereo not drawn)	13.1µM	-	?	-
CC(=O)OCC[n+]1c(C)n(-c2ccccc2)c2ccc(Cl)cc21	-	-	?	-
Cc1cccc(C)c1N1C(=O)c2ccccc2C1=O	?	-	.	-
O=C(c1cc(NC(=O)C23CC4CC(CC(C4)C2)C3)cc(NC(=O)C23CC4CC(CC(C4)C2)C3)c1)N1CCCCC1	1.47µM	-	1.85µM	-
CNCCCc1[nH]nc(N)c1C#N	-	-	-	-
CC1(C)CC(=O)C(C=NCCc2ccc(O)cc2)=C(O)C1	5.22µM	-	-	-
C/C(=C\c1ccccc1)CN1CCN(c2ccccc2F)CC1	-	.	-	-
O=C(/C=C/c1ccc(F)cc1)c1cc(Br)ccc1O	-	-	-	-
COc1ccc(C(=O)NCC(c2ccco2)N2CCc3ccccc32)c(OC)c1 (stereo not drawn)	13µM	-	12µM	-
SMILES	Pf growth 96h	SARS PLpro yeast	Pf growth 48h	AMA1-RON2 inh
CCn1cc(CN2CCC(C(=O)Nc3ccc(Oc4cccnc4)cc3)CC2)cn1	-	-	13.1µM	-
Fc1ccc(/C=C\c2nccc3c2[nH]c2ccccc23)cc1	-[5.75 µM]	-	?	-
Cn1c(CSc2ncccn2)nnc1SCC(=O)N1CCCCCC1	?	-	-	-
Cc1ccc(S(=O)(=O)N[C@@H](CCCCN)C(=O)CCl)cc1	12µM	.	?	-
Cc1ccc(-n2ncc3c(=O)n(CC(=O)N4CCN(c5ccccc5)CC4)cnc32)cc1	-	-	-	-
CCn1c(Cl)c(C=O)s/c1=N\S(=O)(=O)c1ccccc1	?	-	?	-
CC(C)(C)NC(=O)c1ccc2c(c1)N(CC(=O)N1CCN(c3ccc(F)cc3)CC1)C(=O)C(C)(C)O2	.	-	10µM	-
CC1C(=O)C(C)C(c2ccc(Br)cc2)NC1c1ccc(Br)cc1 (stereo not drawn)	3.7µM	-	?	-
C=CCn1c(SCC(=O)NC2CC2)nc2ccccc2c1=O	?	-	?	-
COc1ccc(CCNc2ncnc3[nH]ncc23)cc1OC	15µM	-	-	-
Clc1ccccc1OCCCCN1CCCC1	?	-	-	-
O=c1c2ccccc2[nH]c2ccccc12	1.5µM	-	1.7µM	-
O=c1ccc(S(=O)(=O)N2CCCC2)cn1Cc1nc(-c2ccc(F)cc2)no1	-	-	-	-
COc1ccc(C(CNC(=O)c2ccc(Cl)c(S(=O)(=O)N3CCCC3)c2)N2CCCC2)cc1 (stereo not drawn)	7.4µM	-	13µM	-
COc1ccccc1N1CCN(C(=O)c2ccc(NS(=O)(=O)c3ccc(C)cc3)cc2)CC1	-	-	?	-
CCC(=O)N1CCc2cc(S(=O)(=O)N3CCCCC3CC)ccc21 (stereo not drawn)	-	-	-	-
CCN(c1ccccc1)S(=O)(=O)c1ccc(OC)c(NC(=O)C2=NN(c3ccccc3)C(=O)CC2)c1	?	-	11.7µM	-
CC1=CC(C)(C)N(C(=O)CCl)c2cc(C)ccc21	?	-	-	-
CC(=O)n1cc([C@H]2C=C(C(=O)N3CCN(Cc4ccc5c(c4)OCO5)CC3)O[C@@H](OCCCCO)C2)c2ccccc21	?	-	0.93µM	-
CCc1noc(C)c1C(=O)N1CCCC(C(=O)c2cc(F)ccc2OC)C1 (stereo not drawn)	12µM	-	-	-
CCN(Cc1ccccc1)C(c1ccccn1)c1nnnn1C1CCCCC1 (stereo not drawn)	-	-	11.7µM	-
O=C(CSCc1ccc([N+](=O)[O-])cc1)Nc1ccccc1C(=O)O	9.28µM	-	-	-
COc1cc2c(cc1NC(=O)CN1CCN(S(=O)(=O)c3ccc(C)cc3)CC1)oc1ccccc12	-	.	-	-
CCC1(c2ccccc2)ON(c2c(Br)cccc2Br)C1=O (stereo not drawn)	0.415µM	-	0.415µM	-
CN(C)S(=O)(=O)c1cccc(NC(=S)Nc2cccc3cnccc23)c1	3.7µM	-	6.6µM	-
CC(=O)Nc1nc2cccc([N+](=O)[O-])c2s1	-	-	-	-
CC(C)(C)C(=O)Nc1sc2c(c1C#N)CCC2	-	-	-	-
CCN(CC(=O)Nc1ccc(NC(C)=O)cc1)C(=O)c1cc(CN2C(=O)c3ccccc3C2=O)ccc1OC	-	-	-	-
COc1cc(NC(=O)c2csc(N)n2)cc(C(=O)Nc2cccc(C(F)(F)F)c2)c1	?	-	12µM	-
